Records with an inconclusive call do not appear. Calls of active or inactive are those of the source. The call rests on the fitted dose curve; in most records, active means well fitted curve in the direction sought with a large enough effect; inconclusive means small, poorly fitted or top-dose-only effect, or another doubt; inactive means no such curve, though single readings can be large; an effect the other way counts as inactive or inconclusive.
What was measured:
[1] = Quantitative High-Throughput drug screen in 47 multiple myeloma cell lines against the NCATS MIPE library collection: KMM1_JCRB cell viability assay (AID 1918960); further: nearly all actives have a fitted effect of over 30% in size
Method in brief: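 Here, 48 h treatment with MIPE 4.0 agents at 37 °C preceded an ATP luminescence read. Plating density was 500 cells per well.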

[2] = Quantitative High-Throughput drug screen in 47 multiple myeloma cell lines against the NCATS MIPE library collection: JIM1_ECACC cell viability assay (AID 1918964)
Method in brief: (§1)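 qHTS of the MIPE 4.0 collection: 500 myeloma cells/well, 48 h drug exposure at 37C in 5% CO2, then CellTiter-Glo for 5 min at room temperature before luminescence reading.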

[3] = Quantitative High-Throughput drug screen in 47 multiple myeloma cell lines against the NCATS MIPE library collection: INA6_PLB cell viability assay (AID 1918965; further: nearly all actives have a fitted effect of over 55% in size)
Method in brief: (§2)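 Myeloma cell lines, 500 cells per well, exposed to MIPE 4.0 library compounds for 48 h at 37C, 5% CO2. Viability from ATP by CellTiter-Glo luminescence; normalised to DMSO (100%) and media-only (0%) wells.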

[4] = Quantitative High-Throughput drug screen in 47 multiple myeloma cell lines against the NCATS MIPE library collection: Karpas25_ECACC cell viability assay (AID 1918968; further: nearly all actives have a fitted effect of over 35% in size)
Method in brief: as §1

[5] = Quantitative High-Throughput drug screen in 47 multiple myeloma cell lines against the NCATS MIPE library collection: JIM3_ECACC cell viability assay (AID 1918963; further: nearly all actives have a fitted effect of over 35% in size)
Method in brief: as §2

[6] = Quantitative High-Throughput drug screen in 47 multiple myeloma cell lines against the NCATS MIPE library collection: JJN3_DSMZ cell viability assay (AID 1918966; further: nearly all actives have a fitted effect of over 50% in size)
Method in brief: as §1

[7] = Quantitative High-Throughput drug screen in 47 multiple myeloma cell lines against the NCATS MIPE library collection: KMS27_JCRB cell viability assay (AID 1918970); details: KMS27 myeloma cells, CellTiter-Glo ATP viability, 48 h; viability (% of DMSO): at 45.8 µM (top of the series); further: nearly all actives have a fitted effect of over 30% in size
Method in brief: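 KMS27_JCRB myeloma cells, 500 per well, exposed 48 h at 37 C, 5% CO2 to MIPE 4.0 compounds. Viability from ATP by CellTiter-Glo luminescence, normalized to DMSO (100%) and medium-only (0%) wells.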

[8] = Quantitative High-Throughput drug screen in 47 multiple myeloma cell lines against the NCATS MIPE library collection: H1112_PLB cell viability assay (AID 1918967; further: nearly all actives have a fitted effect of over 30% in size)
Method in brief: as §1

[9] = Quantitative High-Throughput drug screen in 47 multiple myeloma cell lines against the NCATS MIPE library collection: Karpas417_ECACC cell viability assay (AID 1918961); details: Karpas417 myeloma viability, CellTiter-Glo ATP luminescence, 48 h; viability (% of DMSO): at 45.8 µM (top of the series)
Method in brief: as §2

[10] = Quantitative High-Throughput drug screen in 47 multiple myeloma cell lines against the NCATS MIPE library collection: KHM11_PLB cell viability assay (AID 1918962); further: nearly all actives have a fitted effect of over 35% in size
Method in brief: as §2
Potency means the concentration at half of the fitted maximal effect.

CCN(CC)CCCCNc1ncc2c(n1)N(C)C(=O)N(c1c(Cl)c(OC)cc(OC)c1Cl)C2
inactive: Potency [1] | Potency [2]
active: Potency [3] 11.8 µM | Potency [4] 16.6 µM

Nc1ccn(C[C@@H](CO)OCP(=O)(O)O)c(=O)n1
inactive: Potency [1] | Potency [5] | Potency [2] | Potency [6] | Potency [4] | Potency [7]

CCCCCCCCCCCCc1ccc(S(=O)(=O)Nc2nncs2)cc1
inactive: Potency [1] | Potency [5] | Potency [3] | Potency [8] | Potency [4] | Potency [7]

C[C@H](O)[C@@H]1C(=O)N2C(C(=O)O)=C(S[C@@H]3CN[C@H](CNS(N)(=O)=O)C3)[C@@H](C)[C@@H]12
inactive: Potency [1] | Potency [5] | Potency [2] | Potency [8] | Potency [4] | Potency [7]

CC(C)n1cnc2c(NCCc3ccc(O)cc3)nc(-c3csc4ccccc34)nc21
inactive: Potency [1]
active: Potency [5] 9.35 µM | Potency [3] 20.9 µM | Potency [4] 4.18 µM

Cc1ccc(-n2[nH]c(C)c(N=Nc3cccc(-c4cccc(C(=O)O)c4)c3O)c2=O)cc1C
inactive: Potency [1]
active: Potency [2] 13.2 µM | Potency [3] 23.5 µM | Potency [8] 20.9 µM

CC(C)(O)CC[C@@H](O)[C@](C)(O)[C@H]1CC[C@@]2(O)C3=CC(=O)[C@@H]4C[C@@H](O)[C@@H](O)C[C@]4(C)[C@@H]3CC[C@]12C
inactive: Potency [1] | Potency [5] | Potency [2] | Potency [8] | Potency [4] | Potency [7]

N#Cc1c(NC(=O)c2cccc3ccccc23)sc2c1CCCC2
active: Potency [1] 0.296 µM | Potency [2] 0.187 µM | Potency [3] 0.296 µM | Potency [6] 2.64 µM | Potency [8] 0.418 µM | Potency [4] 0.743 µM | Potency [7] 0.0209 µM

Cc1ccc(O)c(C(CCN(C(C)C)C(C)C)c2ccccc2)c1 (stereo not drawn)
inactive: Potency [1] | Potency [5] | Potency [6] | Potency [8] | Potency [4]

N=c1ccn2c(n1)O[C@H]1[C@@H](O)[C@@H](CO)O[C@H]12
inactive: Potency [5] | Potency [2] | Potency [6]
active: Potency [1] 10.5 µM | Potency [3] 4.18 µM | Potency [7] 5.9 µM

C[C@]12CCC(=O)C=C1[C@@H]1CC1[C@H]1[C@H]3[C@@H]4C[C@H]4[C@@]4(CCC(=O)O4)[C@@]3(C)CC[C@H]12 (stereo partly drawn)
active: Potency [1] 20.9 µM | Potency [3] 20.9 µM
inactive: Potency [5] | Potency [6] | Potency [8]

CC(C)(C)[C@H](NC(=O)c1ccc(N)c(Cl)c1)C(=O)N1CCC[C@@H]1C(=O)N[C@H](C#N)CC(=O)O
inactive: viability (% of DMSO) [1] 90.2% [at 3.51 µM] | viability, percent of control [5] 130% [at 3.51 µM] | viability [8] 116% [at 3.51 µM]
active: Potency [7] 1.05 µM

CC(C)c1cnn2c(NCc3ccccc3)cc(NCCCCCCN)nc12
active: Potency [1] 16.6 µM | Potency [5] 20.9 µM | Potency [3] 26.4 µM | Potency [6] 23.5 µM | Potency [7] 18.7 µM

O=c1[nH]c(=O)n([C@H]2C[C@@H](O)[C@@H](CO)O2)cc1F
active: Potency [1] 1.66 µM | Potency [2] 18.7 µM | Potency [3] 1.32 µM | Potency [8] 4.69 µM | Potency [7] 9.35 µM

C[N+](C)([O-])CCNc1ccc(NCC[N+](C)(C)[O-])c2c1C(=O)c1c(O)ccc(O)c1C2=O
active: Potency [3] 16.6 µM
inactive: Potency [1] | Potency [5] | Potency [8] | Potency [4] | Potency [7]

O=C(CN1C(=O)C2(CCCC2)NC[C@H]1c1cc(F)cc(F)c1)Nc1ccc2c(c1)C[C@@]1(C2)C(=O)Nc2ncccc21
active: Potency [2] 18.7 µM
inactive: Potency [9] | Potency [5] | Potency [3] | Potency [8] | Potency [4]

COc1cc(OC)c(NC(=O)Nc2cc(C)on2)cc1Cl
active: Potency [4] 14.8 µM
inactive: Potency [1] | Potency [3] | Potency [8]

N#Cc1c(C2CCNCC2)cc(-c2c(O)cccc2OCC2CC2)nc1N
active: Potency [9] 2.64 µM | Potency [10] 11.8 µM | Potency [5] 18.7 µM | Potency [3] 16.6 µM | Potency [6] 18.7 µM | Potency [4] 18.7 µM | Potency [7] 0.418 µM

CC(=O)N[C@@H]1[C@H](O[C@@H]2c3ccc(c(Cl)c3)Oc3cc4cc(c3O[C@H]3O[C@H](CO)[C@@H](O)[C@H](O)[C@H]3NC(=O)CCCCCCCC(C)C)Oc3ccc(cc3Cl)C[C@H]3NC(=O)[C@H](N)c5ccc(O)c(c5)Oc5cc(O)cc(c5)[C@H](NC3=O)C(=O)N[C@H]4C(=O)N[C@H]3C(=O)N[C@@H]2C(=O)N[C@@H](C(=O)O)c2cc(O)cc(O[C@H]4O[C@H](CO)[C@@H](O)[C@H](O)[C@H]4O)c2-c2cc3ccc2O)O[C@H](CO)[C@@H](O)[C@@H]1O
inactive: Potency [1] | Potency [3] | Potency [4] | Potency [7]

Cn1cc(C2=C(c3c4n(c5ccccc35)CCC(CN)C4)C(=O)NC2=O)c2ccccc21 (stereo not drawn)
active: Potency [9] 9.35 µM | Potency [10] 7.43 µM | Potency [5] 10.5 µM | Potency [2] 8.33 µM | Potency [3] 3.72 µM | Potency [6] 9.35 µM | Potency [4] 7.43 µM | Potency [7] 8.33 µM

COc1cc2c(cc1O)CCC1C2CC[C@@]2(C)C1CC[C@@H]2O (stereo partly drawn)
inactive: Potency [9]
active: Potency [5] 1.32 µM | Potency [3] 1.66 µM | Potency [6] 8.33 µM | Potency [4] 2.96 µM

Source: PubChem BioAssay (NCATS)
